These results are taken from PubChem BioAssay (NCATS).

Records with an inconclusive call do not appear. Entries that show only a call come without a potency. Active and inactive are the calls of the source. Unless noted, calls come from the whole dose curve.

Experiment [1] is described as follows: qHTS Assay for Lipid Storage Modulators (AID 1519). The settings on record: Drosophila S3 cells, BODIPY lipid droplet/cell ratio, laser cytometry, cells loaded with oleic acid; for activity change, negative = inhibition: at 57.5 µM (top of the series). The essentials:
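Cells seeded at 5,000 per well were treated with compounds over a concentration series and loaded with oleic acid (400 uM, as added). Lipid droplet fluorescence (488 nm excitation, 500-530 nm channel) was read by laser-scanning cytometry and normalized to 20 uM Triacsin C.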

Experiment [2] in a line: Validation screen for inhibitors of Lassa infection (AID 463096). The settings on record: Lassa virus infection, cell-based; series mostly up to 46.1 µM.
Experiment [3] is described as follows: qHTS Assay for Identification of Small Molecule Inducers of Hypoxia Response (AID 2120; active = well fitted curve in the direction sought with a large enough effect in the signal ratio, with a control signal flat, not every such curve was filed as active; the % refers to the signal ratio). The following applies: hypoxia response reporter cells, beta-lactamase ratio readout; series mostly up to 104 µM. The essentials: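 Reporter induction read as the CCF4 blue/green (460nm/530nm) emission ratio after 2.5 h dye loading at room temperature. ME-180 HRE-beta-lactamase cells received titrated compounds for 17 h at 37 degrees Celsius; AC50 values derived.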

Experiment [4] is described as follows: qHTS for differential inhibitors of proliferation of Plasmodium falciparum line 7G8 (AID 1815; active = well fitted curve in the direction sought with a large enough effect; an effect the other way counts as inactive or inconclusive;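 note: potency is the fitted concentration of half-maximal effect; parasite growth measured after three days of incubation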). The settings on record: Plasmodium falciparum 7G8 proliferation inhibition; series mostly up to 28.7 µM.
A short description of experiment [5]: qHTS for differential inhibitors of proliferation of Plasmodium falciparum line GB4 (AID 1816; active = well fitted curve in the direction sought with a large enough effect; an effect the other way counts as inactive or inconclusive;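 note: potency is the fitted concentration of half-maximal effect; parasite growth measured after 72 h incubation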). The following applies: Potency: Plasmodium falciparum GB4 proliferation inhibition; series mostly up to 28.7 µM.
A short description of experiment [6]: qHTS for differential inhibitors of proliferation of Plasmodium falciparum line 3D7 (AID 1876; active = well fitted curve in the direction sought with a large enough effect; an effect the other way counts as inactive or inconclusive; note: potency is the fitted concentration of half-maximal effect). The following applies: P. falciparum 3D7 proliferation inhibition; series mostly up to 28.7 µM.
Experiment [7] can be described thus: qHTS for differential inhibitors of proliferation of Plasmodium falciparum line D10 (AID 1877; active = well fitted curve in the direction sought with a large enough effect; an effect the other way counts as inactive or inconclusive;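 note: potency is the fitted concentration of half-maximal effect; parasites grown with compound for 72 h before DNA staining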). The settings on record: series mostly up to 28.7 µM.
A short description of experiment [8]: qHTS for differential inhibitors of proliferation of Plasmodium falciparum line W2 (AID 1883; active = well fitted curve in the direction sought with a large enough effect; an effect the other way counts as inactive or inconclusive;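 note: potency is the fitted concentration of half-maximal effect; parasites grown with compound for 72 h before lysis and staining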). The settings on record: Potency: Plasmodium falciparum W2 proliferation inhibition; series mostly up to 28.7 µM.
Experiment [9] in a line: qHTS for differential inhibitors of proliferation of Plasmodium falciparum line HB3 (AID 1886; active = well fitted curve in the direction sought with a large enough effect; an effect the other way counts as inactive or inconclusive;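 note: potency is the fitted concentration of half-maximal effect; parasites grown with compound for 72 h before SYBR Green readout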). The settings on record: Potency: Plasmodium falciparum HB3 proliferation inhibition; series mostly up to 28.7 µM.
Experiment [10] addresses RecQ-like DNA helicase BLM (Homo sapiens) (UniProt P54132). The experiment can be described thus: qHTS Validation Assay for Inhibitors of Bloom's syndrome helicase (BLM) (AID 2364; active = well fitted curve in the direction sought with a large enough effect; an effect the other way counts as inactive or inconclusive). The following applies: BLM helicase DNA unwinding, fluorescence, in vitro; series mostly up to 57.1 µM. The essentials:
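Forked 20-bp duplex substrate (200 nM, TAMRA/BHQ-2) plus 2 mM ATP added after 15 min compound preincubation with 50 nM enzyme, pH 8.0, poly(dI-dC) 2.5 ug/ml. Strand separation followed by fluorescence (525/598 nm) over 2 h, normalized to enzyme-free and DMSO controls.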

Experiment [11] has as its target Ferritin light chain (Equus caballus) (UniProt P02791). The experiment can be described thus: qHTS Validation Assay for Identification of Novel General Anesthetics (AID 2323; active = well fitted curve in the direction sought with a large enough effect; an effect the other way counts as inactive or inconclusive). The following applies: horse apoferritin, anesthetic-site fluorescent probe displacement; series mostly up to 76.9 µM. The essentials:
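Normalized fluorescence response, scaled between free 1-AMA and 1-AMA/apoferritin complex, fitted to a four-parameter Hill equation for concentration-effect values. Binding mix: 10 uM horse-spleen apoferritin, 50% saturated 1-AMA in PBS; read 380/535 nm after 10 min.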

Experiment [12] in a line: qHTS for differential inhibitors of proliferation of Plasmodium falciparum line Dd2 (AID 1882; active = well fitted curve in the direction sought with a large enough effect; an effect the other way counts as inactive or inconclusive; note: potency is the fitted concentration of half-maximal effect; nearly all actives have a fitted effect of over 65% in size). The settings on record: Potency: Plasmodium falciparum Dd2 proliferation inhibition; series mostly up to 28.7 µM. The procedure, abridged: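 SYBR Green DNA fluorescence (ex 485, em 535 nm) after overnight lysis quantifies parasite growth; compound exposure lasted 72 h at 37 C on infected red cells at 2.5% hematocrit, 0.3% parasitemia (final). Artemisinin 0.29 uM and vehicle wells define normalization.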

[13] abbreviates: measured here: cell count channel max response.
Setting [14] is: measured here: lipid channel max response.

Sequence of Ferritin light chain (Equus caballus) (P02791 2-175 limits assumed): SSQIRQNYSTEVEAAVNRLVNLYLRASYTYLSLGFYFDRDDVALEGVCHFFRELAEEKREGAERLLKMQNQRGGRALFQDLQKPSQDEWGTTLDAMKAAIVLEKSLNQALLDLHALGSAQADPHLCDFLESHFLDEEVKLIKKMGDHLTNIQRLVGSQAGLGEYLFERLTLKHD
Sequence of RecQ-like DNA helicase BLM (Homo sapiens) (P54132 whole entry, looked up): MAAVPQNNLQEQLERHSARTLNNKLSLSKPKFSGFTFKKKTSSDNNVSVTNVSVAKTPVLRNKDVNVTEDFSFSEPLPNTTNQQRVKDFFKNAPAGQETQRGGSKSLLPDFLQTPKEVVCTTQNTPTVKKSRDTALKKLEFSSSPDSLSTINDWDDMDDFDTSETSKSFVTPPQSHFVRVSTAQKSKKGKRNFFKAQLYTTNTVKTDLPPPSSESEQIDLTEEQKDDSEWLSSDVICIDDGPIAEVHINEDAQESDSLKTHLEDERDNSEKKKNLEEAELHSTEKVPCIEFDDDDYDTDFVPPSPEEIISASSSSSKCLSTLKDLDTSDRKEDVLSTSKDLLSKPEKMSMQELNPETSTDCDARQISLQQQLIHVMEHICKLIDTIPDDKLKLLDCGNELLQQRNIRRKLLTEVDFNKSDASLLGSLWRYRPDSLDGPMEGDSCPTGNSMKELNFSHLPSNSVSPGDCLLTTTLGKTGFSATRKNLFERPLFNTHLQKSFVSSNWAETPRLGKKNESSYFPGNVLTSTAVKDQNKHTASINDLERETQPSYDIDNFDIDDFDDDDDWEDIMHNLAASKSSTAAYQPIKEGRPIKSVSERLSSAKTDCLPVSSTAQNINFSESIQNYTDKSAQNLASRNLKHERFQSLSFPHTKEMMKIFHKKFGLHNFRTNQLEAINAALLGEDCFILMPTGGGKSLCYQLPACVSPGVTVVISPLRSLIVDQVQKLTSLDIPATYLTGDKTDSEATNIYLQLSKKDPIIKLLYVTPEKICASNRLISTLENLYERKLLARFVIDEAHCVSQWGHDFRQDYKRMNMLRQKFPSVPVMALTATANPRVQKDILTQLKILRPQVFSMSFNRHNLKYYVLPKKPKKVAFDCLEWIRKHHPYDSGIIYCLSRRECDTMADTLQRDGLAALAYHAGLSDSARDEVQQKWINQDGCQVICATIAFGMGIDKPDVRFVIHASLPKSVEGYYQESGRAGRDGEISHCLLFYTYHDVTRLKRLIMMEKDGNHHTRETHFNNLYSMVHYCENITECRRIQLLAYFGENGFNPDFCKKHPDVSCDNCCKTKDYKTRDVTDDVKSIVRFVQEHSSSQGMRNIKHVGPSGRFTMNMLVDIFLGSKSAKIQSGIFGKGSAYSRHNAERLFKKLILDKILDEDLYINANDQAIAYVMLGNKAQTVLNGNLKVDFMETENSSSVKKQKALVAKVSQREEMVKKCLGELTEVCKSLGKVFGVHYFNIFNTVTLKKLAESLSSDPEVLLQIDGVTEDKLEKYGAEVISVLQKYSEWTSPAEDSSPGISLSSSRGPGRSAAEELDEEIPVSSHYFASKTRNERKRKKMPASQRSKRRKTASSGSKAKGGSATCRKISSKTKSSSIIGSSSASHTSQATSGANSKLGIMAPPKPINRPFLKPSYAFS

Turning to `CC[n+]1c(-c2ccccc2)c2cc(N)ccc2c2ccc(N)cc21`, the activity change, negative = inhibition in [1] was 1.12% (inactive). In addition, the values for the max response in experiment [1] (setting [13]) and in experiment [1] (setting [14]) were 2.87% and 6.23%, respectively.

Take `O=C(NC(=O)c1c(F)cccc1F)Nc1cc(Cl)c(OC(F)(F)C(F)C(F)(F)F)cc1Cl` (configuration not stated): the activity change, negative = inhibition in experiment [1] was -23.4% (inactive). Moreover, the values for the max response in [1] (setting [13]) and in experiment [1] (setting [14]) were 4.92% and -17.8%, respectively.

For the molecule `OCc1cc(C(O)CNCCCCCCOCCCCc2ccccc2)ccc1O` (configuration not stated), the Potency entry in experiment [2] is “inactive”.

With `NS(=O)(=O)c1cc2c(cc1Cl)NCNS2(=O)=O`, the Potency result in experiment [2] is “inactive”.

Turning to `C=Cc1c(C)c2cc3[nH]c(cc4nc(cc5nc(cc1[nH]2)C(C)=C5CCC(=O)O)C(CCC(=O)O)=C4C)c(C)c3C=C`, in [2], the Potency result was “inactive”.

Turning to `CCCCC1C(=O)N(c2ccccc2)N(c2ccccc2)C1=O`, in experiment [2], the Potency result was “inactive”.

As to `CNC(=O)Oc1cccc2ccccc12`, in experiment [3], the result was inactive.

Turning to `COc1cc2c(cc1OC)-c1cc(=Nc3c(C)cc(C)cc3C)n(C)c(=O)n1CC2`, in [2], the Potency entry was “inactive”.

`NC(N)=N/N=C/c1c(Cl)cccc1Cl`: the Potency in [4] was 11.2 µM (active); in experiment [5], 11.2 µM (active); in experiment [6], 6.31 µM (active); in experiment [7], 11.2 µM (active); in [8], 3.98 µM (active); in experiment [9] it was 6.31 µM (active). In [10], the molecule was called inactive. Also, the Potency result in experiment [2] was “inactive”.

In the case of `N[C@@H](Cc1c[nH]c2ccc(O)cc12)C(=O)O`, the Potency result in experiment [2] is “inactive”.

For the molecule `Cc1ccc(=O)n(-c2ccccc2)c1`, the Potency entry in experiment [2] is “inactive”.

With `C[C@@H]1C[C@@H]([C@H](O)CC2CC(=O)NC(=O)C2)C(=O)[C@@H](C)C1`, in [3], the outcome was inactive.

Turning to `Brc1c(NC2=NCCN2)ccc2nccnc12`, in experiment [11], the molecule was called inactive. Also, the Potency entry in experiment [2] was “inactive”.

As for `C[N+](C)(C)CCCCCCCCCC[N+](C)(C)C`, the Potency is 5.01 µM (active) in [4]; 3.98 µM (active) in experiment [5]; 0.355 µM (active) in experiment [6]; 1.26 µM (active) in [7]; 10 µM (active) in experiment [12]; 0.562 µM (active) in [8]. Also, the Potency in experiment [9] is 1.78 µM (active). The molecule was called inactive in experiment [11]. Also, the Potency result in experiment [2] is “inactive”.

As for `Cc1[nH]c(=O)c(C#N)cc1-c1ccc2nccn2c1`, the Potency entry in experiment [2] was “inactive”.

With `CN(C)C(=S)SSC(=S)N(C)C`, the result in experiment [3] was inactive.

On to `C#CCN(C)Cc1ccccc1`, for which, in experiment [2], the Potency result was “inactive”.

With `Oc1c(Br)cc(Br)cc1Br`, in experiment [3], the result was inactive.

As to `CCCn1cnc2c1c(=O)n(CCCCC(C)=O)c(=O)n2C`, the Potency entry in experiment [2] is “inactive”.

As to `COP(=O)(OC)OC=C(Cl)Cl`, the outcome in experiment [3] was inactive.

With `Fc1ccc(C(c2ccc(F)cc2)N2CCN(C/C=C/c3ccccc3)CC2)cc1`, the Potency result in [2] is “inactive”.

For the molecule `COc1cc(C(=O)OCCCN2CCCN(CCCOC(=O)c3cc(OC)c(OC)c(OC)c3)CC2)cc(OC)c1OC`, the Potency entry in experiment [2] is “inactive”.

`CCN(CC)CC(=O)Nc1c(C)cccc1C`: the Potency result in [2] was “inactive”.

Regarding `COc1ccccc1N1CCN(CCCNc2cc(=O)n(C)c(=O)n2C)CC1`, the Potency result in experiment [2] is “inactive”.

Regarding `CCOC(=O)C(C)(C)Oc1ccc(Cl)cc1`, the Potency result in experiment [2] was “inactive”.

On to `CC1=C(CC(=O)O)c2cc(F)ccc2/C1=C\c1ccc(S(C)(=O)=O)cc1`, for which the Potency entry in [2] was “inactive”.

With `Cc1ccc(N(CC2=NCCN2)c2cccc(O)c2)cc1`, in [2], the Potency result is “inactive”.

Consider `COc1ccc(CN(CCN(C)C)c2ccccn2)cc1`, for which, in experiment [2], the Potency result was “inactive”.

`O=C(CCNNC(=O)c1ccncc1)NCc1ccccc1`: the Potency entry in experiment [2] is “inactive”.

On to `CN(C(=O)CCCOc1ccc2[nH]c(=O)ccc2c1)C1CCCCC1`, for which, in experiment [2], the Potency result was “inactive”.

With `CN(C)CCC(c1ccccc1)c1ccccn1` (configuration not stated), the Potency entry in experiment [2] was “inactive”.

For the molecule `NS(=O)(=O)c1cc2c(cc1Cl)NC(C1CC3C=CC1C3)NS2(=O)=O` (configuration not stated), the Potency result in experiment [2] is “inactive”.
